# IkB signaling = suppresses IkB signaling in ABC-DLBCL reporter cells; Potency, µM (series often up to 57.1 µM); ABC-DLBCL IkBa-CBG/CBR dual luciferase ratio, 4 h; response scale: scaled: untreated 0%, proteasome inhibitor 100%; AID 445; 0.04% of 110,000 active; active = well fitted curve in the direction sought with a large enough effect in the signal ratio, not every such curve was filed as active; inconclusive = small, poorly fitted or top-dose-only effect, or a change in a side signal; the % refers to the signal ratio;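 also: the direction sought is a rising ratio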
#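 Curves were fitted separately to fusion (green), unfused (red) and ratio luminescence, then classed by r2, magnitude and activity. Cells: OCI-Ly3, 4 h compound plus doxycycline at 37C; 10 uM MG-132 defined full response.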
# FLuc inh = blocks Photinus pyralis firefly luciferase activity | purified firefly luciferase, luminescence, 8 min | Potency, µM (titrated, usually from 57.1 µM), usual class: inhibitors | 2.2% of 72,000 active | AID 411; also: nearly all actives have a fitted effect of over 40% in size
# Target sequence (P08659 whole entry, looked up): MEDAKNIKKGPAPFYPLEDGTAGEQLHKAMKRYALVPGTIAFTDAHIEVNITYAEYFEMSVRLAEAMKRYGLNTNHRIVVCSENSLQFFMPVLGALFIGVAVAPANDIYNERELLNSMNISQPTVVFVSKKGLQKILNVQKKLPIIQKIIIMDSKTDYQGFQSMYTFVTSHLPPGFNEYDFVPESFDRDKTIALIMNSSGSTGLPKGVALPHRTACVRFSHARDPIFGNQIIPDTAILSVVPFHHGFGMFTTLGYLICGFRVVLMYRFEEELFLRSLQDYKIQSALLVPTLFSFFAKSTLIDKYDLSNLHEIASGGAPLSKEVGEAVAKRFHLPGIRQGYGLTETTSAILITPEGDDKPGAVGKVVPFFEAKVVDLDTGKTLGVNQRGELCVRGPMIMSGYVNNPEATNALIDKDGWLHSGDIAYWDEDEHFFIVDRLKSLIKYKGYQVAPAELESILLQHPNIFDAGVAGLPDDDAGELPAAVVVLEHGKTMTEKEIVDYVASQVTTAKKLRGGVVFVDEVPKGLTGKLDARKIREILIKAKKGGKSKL
#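 Titration-based qHTS; buffer 50 mM imidazole pH 7.2, 50 mM KCl, 7 mM MgCl2, 10 uM ATP, 0.01% Tween 20, 0.05% BSA; luciferase/luciferin detector mix added after compound; 8 min, ambient; luminescence.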
# p53ts 32C kill = kills p53ts cells at the permissive temperature | Potency, µM (titrated, usually from 46.1 µM), actives largely listed as cytotoxic | H1299-p53A138V at 32C, ATP luminescence viability, 24 h | 0.93% of 130,000 active; also: nearly all actives have a fitted effect of over 55% in size
#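 H1299-p53 A138V cells (temperature-sensitive p53) exposed 24 h to up to 46 uM compound at 32C, where p53 is wild-type in conformation. Viability read as ATP luminescence and normalised to DMSO and 100 uM tamoxifen. AC50 fitted with the Hill equation.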
# p53ts 39C tox = kills p53ts cells at the nonpermissive temperature. H1299-p53A138V viability at 39C, ATP luminescence, 24 h. Potency, µM (highest dose often 46.1 µM), hits mostly cytotoxic. 1.5% of 130,000 active. AID 902; also: nearly all actives have a fitted effect of over 55% in size
# IMPase inh = IMPase inhibition in cells | P97697 | CHO-M1 cells, IP1 accumulation, HTRF TR-FRET ratio | inhibition (IP1 accumulation), % at 46.1 µM | 120,000 tested, under 10 active; active = well fitted curve in the direction sought with a large enough effect in the signal ratio, not every such curve was filed as active; inconclusive = small, poorly fitted or top-dose-only effect, or a change in a side signal; inactive = no such curve, though single readings can be large or run the other way; the % refers to the signal ratio;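 also: cells stimulated with carbachol in lithium chloride buffer; higher means more IMPase inhibition seen as more IP1 and lower FRET ratio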
#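 Measured: the HTRF emission ratio (665/620 nm) plus the 620 nm donor channel, each fitted to the Hill equation to give AC50. Cells were CHO-M1 given compounds up to 46 uM and a 30 min carbachol stimulation at 37C.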
# Imprint erasure = induces erasure of genomic imprints in mouse ES cells | mouse ES Peg3-LacZ reporter, beta-gal luminescence, 40 h | Potency, µM (top dose mostly 60.7 µM), actives largely listed as activators | 0.02% of 110,000 active
#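 Each well holds 300 Peg3LacZ-Neo (maternal) female ES cells incubated 40 h at 37C, 5% CO2. LacZ is measured by BetaGlo luminescence, with AC50 and maximum efficacy derived from dose-response curves.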
# A number is an active result; 0 = inactive; ? = inconclusive; - = no result given; [ ] = dose if it differs, or a comment. This is one part of a sample in which hits are shown more often than they occur. Unless noted, calls follow the shape of the dose curve; as a rule, active = well fitted curve in the direction sought with a large enough effect; inconclusive = small, poorly fitted or top-dose-only effect, or another doubt; inactive = no such curve, though single readings can be large; an effect the other way counts as inactive or inconclusive.
SMILES,IkB signaling,FLuc inh,p53ts 32C kill,p53ts 39C tox,IMPase inh,Imprint erasure
Cc1ccc(C(=O)Nc2ccccc2C(=O)O)cc1S(=O)(=O)N1CCCCCC1,?,-,7.9µM,4µM,0,0[10.9 µM]
CC(C)Oc1cccc(-c2cc(C(=O)N3CCN(c4ncccn4)CC3)c3ccccc3n2)c1,-,-,-,-,0,-
CC(=O)Nc1cccc(NC(=O)c2ccco2)c1,-,-,0,0,0,-
C[C@@H]1OC2C3=C(C(=O)[C@H]4O[C@@H]4[C@H]3O)[C@@H]1[C@H]1[C@H](C)OC=C3[C@H](O)[C@H]4O[C@H]4/C(=N\OCc4ccccc4)[C@@]321,-,0[11.4 µM],0[9.22 µM],4µM,-,-
COCn1c(-c2cccc(Br)c2)nc2ccccc21,0,0,0,0,0,0
CCC(=O)NC(c1ccccc1OC)c1ccc2cccnc2c1O (stereo unspecified),-,-,0,0,0,-
C=Cc1ccccn1,0,-,0[1.84 µM],0,-,0
Cc1ccc(C)c(Nc2cc(C(=O)NCCCN(C)C3CCCCC3)c3ccccc3n2)c1,?,-,0,?,-,0[10.9 µM]
O=C(NCc1ccccc1)c1ccco1,-,-,0,0,0,-
c1ccc2c(c1)-c1nc3ccccc3cc1[C@H]2N1CCOCC1,0[11.4 µM],0[11.4 µM],0[9.22 µM],0[9.22 µM],-,0[10.9 µM]
Cc1ccc(C(=O)Nc2cccc(C(=O)O)c2)cc1S(=O)(=O)N1CCCC1,0,-,13µM,6.3µM,0,0[10.9 µM]
CC1CCCCN1C(=O)CSc1c2c(nc3cc(Cl)ccc13)CCCC2 (stereo unspecified),?,-,0,13µM,-,0[10.9 µM]
Cc1cc2nn(-c3ccccc3)nc2cc1NC(=O)c1cccc2c(Cl)cccc12,0,-,0,0,-,0[10.9 µM]
CC(C)n1c(/C=C/c2ccccc2)nc2ccccc21,-,-,?,?,0,-
Fc1ccccc1COc1ccc(-c2nnn(Cc3ccccc3F)n2)cc1,-,-,-,-,0,-
O=C(Nc1cccc(C(=O)N2CCCCC2)c1)c1nsc2ccccc12,0,-,15.8µM,10µM,-,0[10.9 µM]
COC(=O)c1cc(NC(=O)Cn2nc(C)n3cccc3c2=O)cc(C(=O)OC)c1,?,-,0,0,-,0[10.9 µM]
COc1cc(OC)cc(C(=O)Nc2ccc3c(c2)OCCO3)c1,?,-,13µM,4µM,0,0[10.9 µM]
CCCc1ccc(-c2ccc(C(=O)O)cc2)nc1,?,16µM,?,0,0,0
CNc1ncnc2c1ncn2[C@H]1C[C@@H](OP(=O)(O)O)[C@H](COP(=O)(O)O)O1,0,0,0,0,0,-
CN(C)c1ccc(NC(=O)c2sc(SCC(=O)Nc3ccc(Br)cc3)nc2N)cc1,-,-,-,-,0,-
N#Cc1cc2c(nc1SCc1nc3ccccc3[nH]1)CCC2,?,4µM,4µM,5µM,0,0
Cc1ccc(NC(=O)c2cc3ccccn3n2)cc1F,0,-,13µM,?,-,0[10.9 µM]
CCCCN(CCCC)CCCNC(=O)c1cc(-c2ccc(Cl)s2)nc2ccccc12,?,-,0,?,-,0[10.9 µM]
Cc1ccc(CNC(=O)Nc2ccccc2)cc1,0,13µM,?,?,0,0
SMILES,IkB signaling,FLuc inh,p53ts 32C kill,p53ts 39C tox,IMPase inh,Imprint erasure
N[C@@H](Cc1c[nH]c2ccccc12)C(=O)NCC(=O)O,0[11.4 µM],0[11.4 µM],-,-,-,-
O=C(NC(=S)N(CCc1ccccc1)CCc1ccccc1)c1ccco1,-,-,0,11µM,0,-
CCCCc1ccc(-c2ccc(C)cc2O)nc1,0,10µM,12.6µM,?,0,0
CC1CCN(c2nc(-c3ccc(C(C)(C)C)cc3)nc3ccccc23)CC1,0,-,16µM,10µM,0,0[10.9 µM]
CCS(=O)(=O)c1ncc(Cl)c(C(=O)NCc2ccccc2)n1,?,-,?,13µM,-,0[10.9 µM]
CN(C(=O)c1ccccc1)c1nc2ccccc2s1,?,6.31µM,10µM,12.6µM,0,0
CCOc1ccccc1NC(=O)c1nc(S(=O)(=O)Cc2cccc(C)c2)ncc1Cl,?,-,15.8µM,3.16µM,-,0[10.9 µM]

# Screens (PubChem BioAssay)
